Inconclusive results are not listed. Active and inactive are the calls of the source. The calls were made as follows: active = hit-call score of the fitted dose curve at least 0.9, where 1 is the maximum; inconclusive = response in the unintended direction; inactive = score below 0.9.

The nature of this experiment: ACEA_ER_80hr: ACEA Biosciences xCELLigence Real-Time Cell Analysis on Estrogen Receptor Agonism for Proliferation (AID 2282667). As to conditions: T47D proliferation, impedance (xCELLigence), 80 h. In a few lines: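 Cell-growth kinetics were measured by impedance in T47D cells treated continuously with compound (top 100 uM final, 1:4 steps, 8 points). Activity at 80 h was scored as signal gain over the DMSO baseline.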
For the compound `CC(C)=CCCC(C)=CC(=O)O`, the call was inactive.

For the compound `O=S(=O)(O)c1cc(S(=O)(=O)O)c2c(N=Nc3ccccc3)c(O)ccc2c1`, the outcome was inactive.

Regarding `CC1=CC[C@@H]2C[C@H]1C2(C)C`, the result was inactive.

With `CCC=C(C)C=O`, the compound was called inactive.

Regarding `CCCCOCCOCCO`, the outcome was inactive.

Take `CC/C=C\CCOC(=O)C(C)C`: the compound was called inactive.

`C=C/C(C)=C/C/C=C(\C)CCC=C(C)C`: the result was inactive.

Turning to `c1coc(CNc2ncnc3nc[nH]c23)c1`, the result was inactive.

On to `C=C(C)C(=O)OCCOCCOC(=O)C(=C)C`, for which the call was inactive.

Take `C1CCCNCC1`: the call was inactive.

In the case of `O=C1Cc2ccccc2C1`, the outcome was inactive.

As for `C1COCO1`, the compound was classed as inactive.

Regarding `Brc1cc(Br)cc(Br)c1`, the result was inactive.

With `C=CC(=O)OCC(CO)(COC(=O)C=C)COC(=O)C=C`, the result was inactive.

Take `NC(N)=NC(N)=NCCc1ccccc1`: the result was inactive.

Regarding `Cc1cccc(C)c1`, the compound was classed as inactive.

As a reminder, the AC50 is the concentration giving half of the maximal activity seen. For the compound `S=c1[nH][nH]c(=S)s1`, the AC50 was 2.68 µM (active).

As to `C1=COCCC1`, the outcome was inactive.

As to `CC/C=C\CCCCO`, the call was inactive.

For the compound `CCOC(=O)C=Cc1ccccc1`, the outcome was inactive.

Turning to `CC(CO)(CO)[N+](=O)[O-]`, the compound was classed as inactive.

For the compound `CC(CCO)CC(C)(C)C` (configuration not stated), the compound was classed as inactive.

As for `NNC(=O)OCc1ccccc1`, the compound was called inactive.

In the case of `CN(C)C`, the call was inactive.

For the compound `CCCCCCCCCOS(=O)(=O)O`, the outcome was inactive.

As to `CC(C)(C)C1CCC(O)CC1` (configuration not stated), the result was inactive.

For the compound `c1ccc(OCCOc2ccccc2)cc1`, the compound was called inactive.

Turning to `CCC(=O)OCC=Cc1ccccc1`, the AC50 was 10.5 µM (active).

Regarding `CCCCCCCC(=O)N(C)C`, the outcome was inactive.

Take `CC/C=C\CCOC(C)OCC` (configuration not stated): the outcome was inactive.

Turning to `CCCCCCCCCCCCOCCOS(=O)(=O)O`, the AC50 is 1.98 µM (active).

On to `CCCCCC#CC(=O)OC`, for which the compound was classed as inactive.

Turning to `O=C(O)c1cc(C(=O)O)c(C(=O)O)cc1C(=O)O`, the outcome was inactive.

For the compound `Cc1cccc(O)c1`, the call was inactive.

Regarding `CCC(=O)OC(C)(C)C1CC=C(C)CC1` (configuration not stated), the call was inactive.

`CCCCCCCCCC(=O)OCC`: the call was inactive.

With `CCCCCCCCCCCCN1CCOCC1`, the result was inactive.

For the origin of these results see PubChem BioAssay (EPA / NIEHS).
